# From PubChem
# KinaseGlo FLuc = counter-screen: inhibitors of Kinase-Glo firefly luciferase. Potency, µM (doses to about 38.3 µM), inactives show at the highest dose activity change, negative = inhibition, hits mostly inhibitors. AID 1379. Q27757. Kinase-Glo luciferase, ATP luminescence, 8 min. hit rate 0.28% among 200,000; note: % is set by controls: 0 for no effect and ±100 for the full control effect; nearly all actives have a fitted effect of over 60% in size
#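 Recombinant Kinase-Glo luciferase, 10 uM ATP (linear range), luciferin; imidazole pH 7.2 / KCl / MgCl2 / Tween / BSA buffer; 8 min RT; luminescence.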
# Rab9 prom act = activators of Rab9 promoter; Huh7 Rab9 promoter-luciferase reporter, luminescence, 24 h; Potency, µM (doses to about 9.22 µM), for inactives: at the top dose activation, negative = inhibition, hits mostly activators; hit rate 2.8% among 320,000; note: % of control where 0% means no effect; nearly all actives have a fitted effect of over 60% in size
#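 Luciferase signal after 10 min detection reagent at ambient indicates Rab9 promoter upregulation; stably transfected Huh7 cells were treated 24 h with compound in DMSO at 37 °C, 5% CO2.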
# SMN2 splice enh = increases expression of the SMN2 splice variant; HEK293 SMN2-luciferase splicing reporter, luminescence, 30-36 h; Potency, µM (series often up to 46.1 µM), without a hit: at the highest dose activity change, positive = activation, hits mostly activators; hit rate 2.8% among 210,000; AID 1458; note: % of control where 0% means no effect; nearly all actives have a fitted effect of over 55% in size
#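 qHTS luciferase splicing reporter: luminescence rises when SMN2 exon 7 is included in transfected HEK293 cells. Compound exposure lasted 30-36 h at 37C, with 4.5 mM final sodium butyrate as control, followed by a ONE-Glo read.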
# FLuc counter = counter-screen for miR-21 project: firefly luciferase inhibitors or activators. P08659. purified FLuc, Km substrates, luminescence inhibition. Potency, µM (titrated, usually from 57.5 µM), without a hit: top-dose activity change, negative = inhibition, actives largely listed as inhibitors. hit rate 6.9% among 360,000. AID 588342;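 note: plate controls were vehicle for no effect and reference inhibitor for full effect; nearly all actives have a fitted effect of over 55% in size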
# Target sequence (P08659 whole entry, looked up): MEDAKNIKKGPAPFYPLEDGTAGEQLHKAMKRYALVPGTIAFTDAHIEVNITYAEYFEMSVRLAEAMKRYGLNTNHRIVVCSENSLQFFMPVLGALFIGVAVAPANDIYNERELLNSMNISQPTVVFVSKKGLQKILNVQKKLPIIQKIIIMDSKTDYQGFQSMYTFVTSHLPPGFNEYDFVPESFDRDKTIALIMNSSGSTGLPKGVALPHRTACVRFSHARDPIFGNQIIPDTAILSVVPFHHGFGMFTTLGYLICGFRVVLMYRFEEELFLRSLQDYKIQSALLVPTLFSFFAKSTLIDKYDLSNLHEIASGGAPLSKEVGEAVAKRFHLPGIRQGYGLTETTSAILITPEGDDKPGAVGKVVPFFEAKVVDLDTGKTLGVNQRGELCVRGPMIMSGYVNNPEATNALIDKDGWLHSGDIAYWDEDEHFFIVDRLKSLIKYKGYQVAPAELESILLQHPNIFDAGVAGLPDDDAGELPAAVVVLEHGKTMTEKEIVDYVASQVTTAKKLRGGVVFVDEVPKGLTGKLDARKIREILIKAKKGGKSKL
#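 Purified P. pyralis luciferase, 10 nM final, with Km-level 10 uM D-luciferin and 10 uM ATP in 50 mM Tris acetate pH 7.5, 10 mM Mg acetate, 0.01% Tween-20, 0.05% BSA; 6-point qHTS titration about 60 µM downward; luminescence read.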
# ELG1 genotox = genotoxicity induction in ELG1-luciferase HEK293T cells; HEK293T ELG1-luciferase reporter, luminescence, 16 h; Potency, µM (highest dose often 46 µM), for the others: at the top dose activity change, positive = activation, most hits filed as activators; hit rate 1.3% among 330,000; AID 504466; note: % of control where 0% means no effect; nearly all actives have a fitted effect of over 60% in size
#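 Step 1: seed 2,000 HEK293T ELG1-luciferase cells per well. Step 2: add compound or DMSO, incubate 16 hr at 37 °C. Step 3: ONE-Glo, 30 min at room temperature, read luminescence.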
# NPC1 prom act = NPC1 promoter activation. Huh7 NPC1 promoter luciferase reporter, 24 h. Potency, µM (doses to about 9.22 µM), for the others: at the highest dose activation, usual class: activators. hit rate 2.4% among 320,000. AID 485313; note: % of control where 0% means no effect; nearly all actives have a fitted effect of over 60% in size
#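 Luminescence from an NPC1 promoter-driven luciferase reporter in stably transfected Huh7 cells was measured after 24 h compound treatment at 37 °C, followed by 10 min ambient incubation with luciferase detection reagent.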
# Starred values were filed as active, the others as inactive; ? = inconclusive; nt = not tested or not shown; [ ] = another dose, or the depositor's remark. This is a sample that favours compounds with a hit; in the whole collection about 7.3% have one here. Calls come from the whole dose curve; as a rule, active = well fitted curve in the direction sought with a large enough effect; inconclusive = small, poorly fitted or top-dose-only effect, or another doubt; inactive = no such curve, though single readings can be large; an effect the other way counts as inactive or inconclusive. Potency is the fitted concentration of half-maximal effect.
SMILES,KinaseGlo FLuc,Rab9 prom act,SMN2 splice enh,FLuc counter,ELG1 genotox,NPC1 prom act
Cc1ccc(-c2csc(NC(=O)N3CCOCC3)n2)cc1,4%,16%,-25%,27µM*,?,5%
Cc1cc(N2CCCCC2)nc2ccc(NC(=O)CCC(=O)N3CCN(c4ccccc4)CC3)cc12,nt,nt,6%,9.5µM*,nt,nt
CC1(c2ccccc2)NC(=O)N(CC(=O)NNC(=O)c2ccccc2)C1=O (configuration not stated),nt,-1%,nt,0%,0%,8%
CCCN(CCC)C(=O)Cn1c(=O)n(-c2ccc(CC)cc2)c(=O)c2c3c(sc21)CCC3,nt,nt,2%,-9%,nt,nt
CC(=O)c1cnc2cc(-c3cccc(Br)c3)nn2c1C,1%,2µM*,11µM*,?,14%,2.8µM*
COc1ccc(-n2c(-c3ccc(C)cc3)cc3c2CC(C)(C)CC3=O)cc1Cl,nt,nt,-4%,-2%,nt,nt
CCOC(=O)C1CCCN(C(=O)c2cc(-c3ccccc3)nc3ccccc23)C1 (configuration not stated),-5%,-1%,-6%,?,2%,-1%
Cc1ccc2c(c1)c1c(c(=O)n(Cc3ccccc3)c(=O)n1Cc1ccccc1F)n2C,nt,nt,nt,-6%,nt,nt
Cc1cccc(-n2ncc3c(NCc4cccnc4)ncnc32)c1,nt,2.5µM*,nt,8.5µM*,?,4µM*
OC1CCN(c2c3c(nc4cc(-c5cccc(F)c5)nn24)CCCC3)CC1,-1%,8%,29%,?,0%,1%
C/C(=N\NC(=O)c1ccc(Cl)cc1)c1ccccn1,nt,-20%,nt,7.6µM*,3.3µM*,?
COc1ccc(-c2nn(-c3ccccc3)cc2CO)cc1OC,-1%,-4%,-4%,?,-8%,0%
COc1cc(-c2cc(OC)c3c(C)oc(C)c3c(=O)c2)ccc1OC(=O)c1cccc(Cl)c1,nt,nt,nt,-9%,nt,nt
COc1ccc(/C=C/C(=O)Nc2sc(C)c(C)c2C(=O)O)cc1,nt,nt,1%,1.3µM*,nt,nt
CC1(C)[C@@H]2CC[C@@]1(CS(=O)(=O)Nc1ccccc1)C(=O)C2,-4%[7.66 µM],nt,-3%[9.22 µM],nt,nt,nt
Cn1c(CCc2ccc(N)cc2)nc2ccccc21,-16%,1.6µM*,11µM*,12µM*,?,3.2µM*
CSc1nsc(N/N=C/c2ccc3c(c2)OCO3)c1C#N,-5%,0.79µM*,5.6µM*,1.7µM*,?,2.5µM*
CN(C)c1ccc(/C=C/c2nc3ccccc3s2)cc1,11µM*,?,-79%,0.11µM*,-4%,0%
COc1ccc(CCn2c(=O)c3cccnc3n(CC(=O)Nc3ccc(C)cc3C)c2=O)cc1OC,nt,nt,-9%,-2%,nt,nt
CCc1ccccc1-n1c(SCC(=O)Nc2ccc3c(c2)OCCO3)nc2[nH]ncc2c1=O,8%,5%,-16%,17µM*,?,0%
COc1ccc(-n2ccnc(NCCc3ccc(S(N)(=O)=O)cc3)c2=O)cc1Cl,nt,nt,nt,-2%,nt,nt
CCOC(=O)c1cnn(Cc2ccccc2)c1N,-3%,0%,-4%,-4%,-2%,2%
O=C(NCC1CCCO1)c1cc(-c2ccncc2)nc2ccccc12 (configuration not stated),nt,2%,nt,1%,-1%,-2%
CC(C)Oc1ccc(CSc2ncn[nH]2)cc1,-9%,?,nt,15µM*,9%,26%
Cc1cc(C)c(O)c(-c2cc(C(=O)Nc3cccnc3)[nH]n2)c1,nt,25%,nt,19µM*,-9%,19%
SMILES,KinaseGlo FLuc,Rab9 prom act,SMN2 splice enh,FLuc counter,ELG1 genotox,NPC1 prom act
CC(=O)c1cccc(NC(=O)CCCOc2ccc(C)cc2)c1,2%,9%,-20%,-13%,-2%,0%
Cc1cc(N2CCOCC2)nc2ccc(NC(=O)CCC(=O)N3CCCC(C)C3)cc12 (configuration not stated),1%,?,13µM*,21µM*,?,4µM*
CCN(CC)S(=O)(=O)c1ccc2oc(Nc3ccc(OC)cc3OC)nc2c1,nt,1%,nt,-8%,-13%,0%
Cc1ccc(-c2nnc(-c3ccc(Br)cc3)o2)o1,-1%,3.2µM*,13µM*,3µM*,?,?
Cc1cc(/C=C(\C#N)c2nc3ccccc3[nH]2)c(C)n1C,-15%,2.2µM*,11µM*,0.95µM*,?,3.5µM*
CCn1c(=O)n(CC)c2cc(S(=O)(=O)Nc3ccccc3C)c(C)cc21,5%,0%,7.9µM*,-1%,?,-3%
COc1ccc(-c2cc3ccc(OCC(C)=O)cc3oc2=O)cc1OC,nt,2µM*,nt,15µM*,?,4µM*
CC#CCN1c2ccccc2[C@]23C[C@@H](C(=O)OC)N(C(=O)c4cccs4)C2=NC(C(=O)OC)=C(C(=O)OC)[C@H]13,-3%[7.66 µM],nt,-7%[9.22 µM],nt,nt,nt
CCn1cc(Br)c(C(=O)Nc2ccc(C(=O)OC(C)C)cc2)n1,0%,?,-10%,15µM*,-2%,?
Cn1c(SCC(=O)N2CCN(c3ccccc3)CC2)nnc1-c1c[nH]c2ccccc12,1%,-5%,-56%,-3%,-17%,0%
CCSc1ccccc1C(=O)Nc1ccc(-c2nc3ccccc3s2)c(O)c1,nt,nt,nt,-2%,nt,nt
COc1ccc(-c2cc(OC(=O)c3ccccc3Cl)c3c(C)oc(C)c3c(=O)c2)cc1OC,nt,nt,5%,-8%,nt,nt
CC1Oc2ccccc2C=C1/C=N/NC(=O)c1ccccc1O (configuration not stated),-5%,?,13µM*,1.7µM*,-3%,?
Cc1ccc(-c2csc(NC(=O)CN3CCOCC3)n2)cc1,nt,-1%,nt,-15%,-8%,-7%
Nc1cccc(-c2cnc3ccccc3n2)c1,nt,?,nt,7.6µM*,9.2µM*,2.5µM*
Nc1ncncc1-c1ccc(Cl)cc1,nt,-2%,nt,6%,-3%,-1%
CCOc1ccc(NC(=O)c2ccccc2OCC(=O)c2ccccc2)cc1,8%,?,-12%,2.1µM*,15%,23%
Cc1ccc2c(CN3CCN(C(=O)c4ccc(Br)cc4)CC3)cc(=O)oc2c1,nt,nt,5%,-1%,nt,nt
COc1ccc(-c2c(C)nn3c4c(cnc23)C(=O)CC(c2ccc(C)cc2)C4)cc1 (configuration not stated),nt,nt,4%,-5%,nt,nt
CC(C)c1ccc(NC(=O)C2CCN(c3ncnc4c3nc3n4CCCCC3)CC2)cc1,nt,-15%,nt,-1%,12%,-7%
